{
  "source": "PubChem BioAssay AID2284151",
  "about": "(EPA ToxCast)",
  "note": "Inconclusive results are not listed. Active and inactive are the calls of the source. Rule for the calls: active = hit-call score of the fitted dose curve at least 0.9, where 1 is the maximum; inactive = score below 0.9.",
  "data": [
    {"target": "human Cholecystokinin Receptor CCK2 (CCKB) Agonism, CCKBR (gene 887) (UniProt P32239)", "sequence (P32239 whole entry, looked up)": "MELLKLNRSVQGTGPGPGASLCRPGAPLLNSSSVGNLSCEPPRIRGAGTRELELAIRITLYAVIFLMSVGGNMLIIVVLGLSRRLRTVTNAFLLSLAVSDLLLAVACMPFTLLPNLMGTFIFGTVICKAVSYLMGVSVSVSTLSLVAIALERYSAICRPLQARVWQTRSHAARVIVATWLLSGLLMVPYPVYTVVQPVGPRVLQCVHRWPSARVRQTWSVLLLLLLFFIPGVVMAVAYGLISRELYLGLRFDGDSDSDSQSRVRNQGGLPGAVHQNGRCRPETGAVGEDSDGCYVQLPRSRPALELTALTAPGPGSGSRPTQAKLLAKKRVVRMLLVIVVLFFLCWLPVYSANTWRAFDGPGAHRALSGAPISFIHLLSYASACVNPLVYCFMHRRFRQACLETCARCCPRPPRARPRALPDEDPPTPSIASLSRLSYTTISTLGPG", "assay": "ERF_FR_GPCR_hCCKBR: Eurofins (ERF) G Protein-Coupled Receptor (GPCR) Radioligand Binding LeadHunter Assay for human Cholecystokinin Receptor CCK2 (CCKB) Agonism", "method": "ERF_FR_GPCR_hCCKBR is a biochemical, single-readout assay that uses extracted gene-proteins in a cell-free assay. Measurements were taken 1 hour after chemical dosing in a 96-well plate. See CCK2 (CCKB) Human Cholecystokinin GPCR Binding (Agonist Radioligand) Assay, Cerep.ERF_FR_GPCR_hCCKBR is an assay component calculated from the ERF_FR_GPCR_hCCKBR assay. It is designed to measure radioligand binding using a type of binding reporter as detected by scintillation counting with radiometry technology.Data from the assay component ERF_FR_GPCR_hCCKBR was analyzed at the assay endpoint, ERF_FR_GPCR_hCCKBR, in the positive analysis fitting direction relative to DMSO as the negative control and baseline of activity. Using a type of binding reporter, […] activity can be used to understand changes in binding as they relate to gene CCKBR. To generalize the intended target to other relatable targets, this assay endpoint is annotated to the gpcr intended target family, where the subfamily is cholecystokinin.\nHuman cells are incubated for 60 minutes at room temprature with [125I]CCK-8s ligand (0.08 nM) and CCK-8s as control inhibitor.Test Sample Requirements: Minimum for 1) Screen: 60 ul of 10 mM stock -OR- 1 mg (pre-weighed) for 10 uM final testing. 2) Dose Response: 90 ul of 10 mM stock -OR- 1 mg (pre-weighed) for a top concentration at 10 uM.", "values": [
      {"smiles": "O=C(/C=C/c1ccc(O)cc1)CC(=O)/C=C/c1ccc(O)cc1", "AC50": "3.43 µM (active)"}
    ]}
  ]
}
